Laboratory results reported in PubChem BioAssay AID1159580 (chemical genetic matrix, 2015).
“And” between values parts separate entries of the source, which are not always exact repeats. Equal values may be shown once. Out of some 5,500 compounds screened, about 2,000 (36%) were called active. Not shown: some 18% with an inconclusive outcome. Rule as the data show it: active = normalized growth mostly below about 0.91 (no sharp cut-off); inconclusive = no clear call, values can overlap the other calls; inactive = mostly above about 0.92. The list shows a part of the results.

Assay: chemical genetic growth profiling, strain panel (AID 1159580);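 also: tested at 20 µM; growth read once vehicle control cultures reached saturation at 30 °C; 1 = growth at the plate median or of vehicle wells; lower values mean less growth of the strain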
Details: S. cerevisiae deletion strains, growth OD

Measured: normalized growth

OC[C@H]1O[C@@H](Oc2ccc(O)cc2)[C@H](O)[C@@H](O)[C@@H]1O
inactive: locus YAL013W, strain DEP1, hits give low values 1.02 | locus YAL021C, strain ccr4, hits give low values 0.993 | locus YAL026C, strain drs2, hits give low values 1.02 | locus YAL030W, strain snc1, hits give low values 1.01 | locus YBL061C, strain skt5, hits give low values 1.02 | locus YBR009C, strain hhf1, hits give low values 1.02 | locus YBR021W, strain FUR4, hits give low values 0.988 | locus YBR023C, strain chs3, hits give low values 1.01 | locus YBR171W, strain sec66, hits give low values 1.01 | locus YBR229C, strain ROT2, hits give low values 1.02 | locus YBR231C, strain swc5, hits give low values 1 | locus YBR279W, strain paf1, hits give low values 1.01 | locus YCL011C, strain gbp2, hits give low values 1.01 | locus YCL016C, strain dcc1, hits give low values 0.992 | locus YCL029C, strain bik1, hits give low values 1.04 | locus YCL069W, strain vba3, hits give low values 1.01 | locus YCR088W, strain abp1, hits give low values 1.02 | locus YDL005C, strain med2, hits give low values 1.01 | locus YDL035C, strain GPR1, hits give low values 1 | locus YDL040C, strain nat1, hits give low values 1 | locus YDL074C, strain BRE1, hits give low values 1.03 | locus YDL101C, strain DUN1, hits give low values 1.02 | locus YDL134C, strain PPH21, hits give low values 1.02 | locus YDL185W, strain tfp1, hits give low values 1.02 | locus YDL192W, strain arf1, hits give low values 1.03 | locus YDR001C, strain nth1, hits give low values 1 | locus YDR069C, strain doa4, hits give low values 1.01 | locus YDR101C, strain arx1, hits give low values 1.01 | locus YDR137W, strain rgp1, hits give low values 1.02 | locus YDR159W, strain sac3, hits give low values 1.05 | locus YDR162C, strain NBP2, hits give low values 1.03 | locus YDR195W, strain ref2 1 | locus YDR297W, strain sur2, hits give low values 1 | locus YDR318W, strain mcm21, hits give low values 1.02 | locus YDR334W, strain swr1, hits give low values 1 | locus YDR335W, strain msn5, hits give low values 1.02 | locus YDR388W, hits give low values 1.01 | locus YDR392W, strain spt3, hits give low values 1.02 | locus YDR502C, strain sam2, hits give low values 1.01 | locus YEL003W, strain gim4, hits give low values 1.01 | locus YEL037C, strain rad23, hits give low values 0.999 | locus YEL061C, strain CIN8 (second series), hits give low values 1.01 | locus YEL061C, strain CIN8, hits give low values 1.01 | locus YER015W, strain faa2, hits give low values 1.01 | locus YER016W, strain bim1, hits give low values 1.01 | locus YER110C, hits give low values 1.03 | locus YER111C, strain swi4, hits give low values 1.01 | locus YER155C, strain BEM2 (second series), hits give low values 1.03 | locus YER155C, strain BEM2, hits give low values 0.999 | locus YER167W, strain BCK2, hits give low values 1.01 | locus YFR010W, strain ubp6, hits give low values 1.01 | locus YGL078C, strain dbp3, hits give low values 1.03 | locus YGL086W, strain mad1, hits give low values 1.01 | locus YGL167C, strain pmr1, hits give low values 1.02 | locus YGL173C, strain kem1, hits give low values 1.02 | locus YGL227W, strain vid30, hits give low values 1.01 | locus YGL240W, strain doc1, hits give low values 1.02 | locus YGL248W, strain PDE1, hits give low values 1.01 | locus YGL253W, strain hxk2, hits give low values 1.03 | locus YGR078C, strain PAC10, hits give low values 1.03 | locus YGR135W, strain pre9, hits give low values 1.03 | locus YGR252W, strain gcn5, hits give low values 1.02 | locus YHR013C, strain ard1, hits give low values 1.02 | locus YHR027C, strain rpn1, hits give low values 1.01 | locus YHR030C, strain SLT2, hits give low values 1 and 0.962 | locus YHR079C, strain IRE1 (second series), hits give low values 1.02 | locus YHR079C, strain IRE1, hits give low values 0.973 | locus YHR094C, strain hxt1, hits give low values 1.02 | locus YHR129C, strain ARP1, hits give low values 1.01 | locus YHR142W, strain chs7, hits give low values 1.01 | locus YHR200W, strain rpn10, hits give low values 1.02 | locus YIL066C, strain RNR3, hits give low values 1.01 | locus YIL073C, strain SPO22, hits give low values 1.08 | locus YIL125W, strain kgd1, hits give low values 1.02 | locus YIR030C, strain dcg1, hits give low values 1.01 | locus YJL092W, strain hpr5, hits give low values 1.01 | locus YJL095W, strain BCK1 (second series), hits give low values 1 | locus YJL095W, strain BCK1, hits give low values 1.04 and 0.973 | locus YJL115W, strain asf1, hits give low values 1 | locus YJL129C, strain trk1, hits give low values 1.03 | locus YJL134W, strain LCB3, hits give low values 1 | locus YJL154C, strain vps35, hits give low values 1.01 | locus YJL164C, strain tpk1, hits give low values 1.01 | locus YJL166W, strain qcr8, hits give low values 1.02 | locus YJL168C, strain set2, hits give low values 1.02 | locus YJL187C, strain SWE1 (second series), hits give low values 1.03 | locus YJL187C, strain SWE1, hits give low values 1.02 | locus YJR066W, strain TOR1, hits give low values 0.959 | locus YKL009W, strain mrt4, hits give low values 1.02 | locus YKL068W, hits give low values 1.01 | locus YKL085W, strain MDH1 (second series), hits give low values 1.01 | locus YKL085W, strain MDH1, hits give low values 1.01 | locus YKL160W, strain elf1, hits give low values 1 | locus YKR001C, strain vps1, hits give low values 1.03 | locus YKR026C, strain gcn3, hits give low values 1.01 | locus YKR091W, strain srl3, hits give low values 1 | locus YLL001W, strain dnm1, hits give low values 1.01 | locus YLL026W, hits give low values 1.01 | locus YLL041C, strain sdh2, hits give low values 1.03 | locus YLR027C, strain aat2, hits give low values 1.01 | locus YLR039C, strain RIC1, hits give low values 1.06 | locus YLR058C, strain SHM2, hits give low values 1.04 | locus YLR102C, strain apc9, hits give low values 1.02 | locus YLR113W, strain HOG1, hits give low values 0.944 | locus YLR221C, strain rsa3, hits give low values 1.01 | locus YLR258W, strain gsy2, hits give low values 1.01 | locus YLR262C, strain YPT6 (second series), hits give low values 1.03 | locus YLR268W, strain sec22, hits give low values 1.03 | locus YLR320W, strain mms22, hits give low values 1.03 | locus YLR330W, strain CHS5, hits give low values 1.01 | locus YLR342W, strain FKS1, hits give low values 1.01 | locus YLR357W, strain rsc2, hits give low values 1.03 | locus YLR370C, strain arc18, hits give low values 1.01 | locus YLR371W, strain rom2, hits give low values 1.01 | locus YLR384C, strain iki3, hits give low values 1.03 | locus YLR418C, strain cdc73, hits give low values 1.06 | locus YML016C, strain PPZ1, hits give low values 1 | locus YML032C, strain rad52, hits give low values 1.03 | locus YML120C, strain ndi1, hits give low values 1.01 | locus YML124C, strain tub3, hits give low values 1.02 | locus YMR058W, strain fet3, hits give low values 1.01 | locus YMR078C, strain ctf18, hits give low values 1.04 | locus YMR125W, strain sto1, hits give low values 1.03 | locus YMR129W, hits give low values 1.01 | locus YMR205C, strain PFK2, hits give low values 1 | locus YMR223W, strain ubp8, hits give low values 1.02 | locus YMR231W, strain pep5, hits give low values 1.01 | locus YMR307W, strain GAS1, hits give low values 0.945 | locus YNL067W, strain RPL9B, hits give low values 1.02 | locus YNL071W, strain lat1, hits give low values 1.01 | locus YNL183C, strain NPR1, hits give low values 0.963 | locus YNL209W, strain ssb2, hits give low values 1.02 | locus YNL233W, strain BNI4, hits give low values 1.02 | locus YNL248C, strain rpa49, hits give low values 1.03 | locus YNL250W, strain rad50, hits give low values 1.05 | locus YNL271C, strain bni1, hits give low values 1.02 | locus YNL298W, strain CLA4, hits give low values 1.02 | locus YNL307C, strain MCK1, hits give low values 1.02 | locus YNL322C, strain KRE1 (second series), hits give low values 1 | locus YNR049C, strain mso1, hits give low values 1.02 | locus YNR052C, strain pop2, hits give low values 1.03 | locus YOL006C, strain TOP1, hits give low values 1.06 | locus YOL012C, strain htz1 0.901 | locus YOL147C, strain pex11, hits give low values 1.01 | locus YOR001W, strain rrp6, hits give low values 1.01 | locus YOR061W, strain CKA2, hits give low values 1.02 | locus YOR069W, strain VPS5, hits give low values 1.01 | locus YOR070C, strain gyp1, hits give low values 1.01 | locus YOR080W, strain dia2, hits give low values 1 | locus YOR083W, strain WHI5, hits give low values 0.992 | locus YOR106W, strain vam3, hits give low values 0.992 | locus YOR136W, strain idh2, hits give low values 1.03 | locus YOR144C, strain elg1, hits give low values 1.02 | locus YOR184W, strain ser1, hits give low values 1.05 | locus YOR231W, strain MKK1, hits give low values 0.958 | locus YOR265W, strain rbl2, hits give low values 0.991 | locus YOR270C, strain vph1, hits give low values 1.05 | locus YOR290C, strain snf2, hits give low values 0.993 | locus YOR316C, strain cot1, hits give low values 1.02 | locus YPL051W, strain arl3, hits give low values 0.989 | locus YPL055C, strain LGE1, hits give low values 1.04 | locus YPL078C, strain atp4, hits give low values 1.01 | locus YPL106C, strain sse1, hits give low values 0.995 | locus YPL240C, strain hsp82, hits give low values 1.01 | locus YPL241C, strain CIN2, hits give low values 1.01 | locus YPL256C, strain CLN2, hits give low values 0.977 | locus YPR119W, strain clb2, hits give low values 1.03 | locus YPR141C, strain kar3, hits give low values 1.02 | locus YPR163C, strain tif3, hits give low values 1.03 | locus YPR167C, strain met16, hits give low values 1.03 | strain wtn01, hits give low values 1.02
